BAZ2B inh = BAZ2B (human) inhibition | AlphaScreen BAZ2B-H3K14Ac peptide displacement | Potency, µM (series often up to 114 µM), for inactives: at the highest dose activity change, negative = inhibition, most hits filed as inhibitors | Q9UIF8 | actives 4.4% (n = 360,000); further: on the % scale 0 is the no-effect control and ±100 the full control effect; nearly all actives have a fitted effect of over 60% in size
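In this displacement format the biotinylated H3(5-23) peptide acetylated at Lys14 serves as ligand at 50 nM, with BAZ2B at 50 nM in PBS pH 7.4 containing 0.01% Tween-20. Donor and acceptor beads are 10 ug/mL final.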
L3MBTL1 block = L3MBTL1 (human) inhibition; Potency, µM (doses to about 57.1 µM), for the others: top-dose activity, negative = inhibition, most hits filed as inhibitors; Q9Y468; actives 0.66% (n = 230,000); AlphaScreen L3MBTL1–H3K9me1 peptide binding; further: on the % scale 0 is the no-effect control and ±100 the full control effect; nearly all actives have a fitted effect of over 60% in size
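AlphaScreen proximity signal between nickel-chelate acceptor and streptavidin donor beads (final 10 ug/mL) reports binding of 50 nM L3MBTL1 to 75 nM biotin-H3 K9me1 peptide; complex incubated with compounds 30 min at room temperature; cefsulodin titration as control.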
HP1b binding inh = inhibitors of HP1-beta chromodomain binding to methylated histone tails; P83916; AlphaScreen HP1-beta / biotin-H3K9me3 peptide binding; Potency, µM (doses to about 114 µM), without a hit: at the top dose activity change, negative = inhibition, most hits filed as inhibitors; actives 0.56% (n = 390,000); further: nearly all actives have a fitted effect of over 70% in size
Target sequence (P83916 whole entry, looked up): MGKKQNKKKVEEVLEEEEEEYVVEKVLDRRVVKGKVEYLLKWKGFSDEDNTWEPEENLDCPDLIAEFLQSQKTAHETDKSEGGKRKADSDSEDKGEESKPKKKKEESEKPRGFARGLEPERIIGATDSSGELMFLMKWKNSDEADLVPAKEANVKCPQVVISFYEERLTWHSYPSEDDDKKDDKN
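HP1-beta protein (50 nM final) preincubated 30 min at room temperature with biotinylated H3(1-18)K9me3 peptide (50 nM) in PBS pH 7.4, 0.01% Tween-20, then compound added for 30 min. AlphaScreen streptavidin donor/nickel chelate acceptor beads (10 ug/mL final), 30 min dark, luminescence read.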
JMJD2A Tudor = JMJD2A Tudor domain (human) inhibition; O75164; AlphaScreen JMJD2A-Tudor / H3K4me3 peptide binding; Potency, µM (titrated, usually from 114 µM), for inactives: at the highest dose activity change, negative = inhibition, usual class: inhibitors; actives 4.4% (n = 390,000); AID 504339; further: on the % scale 0 is the no-effect control and ±100 the full control effect; nearly all actives have a fitted effect of over 50% in size
G9a block = inhibitors of human histone lysine methyltransferase G9a; Q96KQ7; G9a H3K9 monomethylation, AlphaScreen, 2 h; Potency, µM (top dose mostly 102 µM), for inactives: top-dose activity, negative = inhibition, usual class: inhibitors; actives 8.8% (n = 350,000); AID 504332; further: on the % scale 0 is the no-effect control and ±100 the full control effect; nearly all actives have a fitted effect of over 75% in size
Target sequence (Q96KQ7 913-1193 limits assumed): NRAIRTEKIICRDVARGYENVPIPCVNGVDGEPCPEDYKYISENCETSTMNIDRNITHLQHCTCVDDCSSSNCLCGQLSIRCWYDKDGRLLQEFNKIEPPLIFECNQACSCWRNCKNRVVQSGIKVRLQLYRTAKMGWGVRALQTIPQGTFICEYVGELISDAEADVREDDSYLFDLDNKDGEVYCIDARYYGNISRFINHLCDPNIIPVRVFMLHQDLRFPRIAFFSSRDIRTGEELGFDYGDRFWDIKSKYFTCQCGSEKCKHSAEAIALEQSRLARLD
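Methyltransferase reactions run at room temperature for 2 h (20 nM enzyme, 500 nM biotin-H3K9 peptide, 20 uM SAM) after a 15 min compound preincubation; product detected by AlphaScreen beads and anti-H3K9me1 antibody.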
* hit, by the source's call; ? = inconclusive; · = no result shown; ! = not confirmed by another sample; [ ] = dose if it differs, or a comment. Hits are enriched below; roughly 11% of the tested compounds scored in any of these assays. The call rests on the fitted dose curve; in most records, active means well fitted inhibition curve with a large enough effect; inconclusive means small, poorly fitted or top-dose-only effect; inactive means no such curve, though single readings can be large or run the other way. Potency means the concentration at half of the fitted maximal effect.

SMILES	BAZ2B inh	L3MBTL1 block	HP1b binding inh	JMJD2A Tudor	G9a block
O=C1NC(=Nc2ccccc2)S/C1=C\C=C\c1ccco1	25µM*	3.2µM*	?	50µM*	?
CN(C)Cc1ccccc1-c1cncnc1Nc1ccccc1	·	·	·	·	0%[0.501 µM]
CCc1nn(CC(=O)NCCCN2CCc3ccccc3C2)c(=O)c2cc3sccc3n12	-30%	?	34%	-32%	45µM*
Cc1nc2ccc(NC(=O)c3ccc(Cl)nc3)cc2s1	-21%	·	44%	8%	?
Cc1cccc(CN2CCN(C(=O)c3cccc4ccccc34)CC2)c1	56µM*	-1%[2.29 µM]	?	2.2µM*	23%[0.501 µM]
CCOC(=O)c1cccc(NC(=O)C2CCCN(S(=O)(=O)c3cc(Br)cc4c3N(C(=O)CC)CC4)C2)c1 (stereo not drawn)	-4%	·	-7%	-15%	-39%[59 µM]
O=C(CCNc1cccc(F)c1)c1cc2ccccc2o1	13%	?	37%	-23%	10µM*
CCN(CC)c1ccc(NC(=O)CCS(=O)(=O)c2cccc3nsnc23)c(C)c1	?	-7%	?	56µM*	40µM*
NC(=O)CSc1nc2c(oc3ccccc32)c(=O)n1-c1ccccc1F	5%	·	38%	8%	9%[59 µM]
CC(=O)Nc1ccc(S(=O)(=O)Oc2ccc(C(=S)N3CCC(O)CC3)cc2)cc1	-6%	-4%	-11%	-10%	18µM*
Cc1cc(C)cc(OCC(=O)NCC2(N3CCOCC3)CCCCC2)c1	-38%	·	59%	6%	1%[59 µM]
O=C(NCc1ccco1)C1CCN(C(=O)c2ccc(Cl)cc2Cl)CC1	-5%	·	8%	-16%	-6%[59 µM]
N#Cc1ccc(OCC(=O)NNC(=S)NC(=O)C2CC2)cc1	·	22%	24%	28µM*	·
CC(C)(C)c1ccc(-c2nnc3sc(-c4ccccn4)nn23)cc1	?	-3%	-6%	-26%	32µM*
CSc1ccccc1C(=O)Nc1ccccc1C	-2%	4%	5%	-8%	·
COc1ccc(CNC(=O)CCC2N=C3c4ccccc4N=C(SCC(=O)NCCc4ccc(OC)c(OC)c4)N3C2=O)cc1 (stereo not drawn)	-11%	·	-3%	-28%	6%[59 µM]
CCCn1c(=O)[nH]c(=O)c2c1nc(-c1ccc(OC(F)(F)C(F)C(F)(F)F)cc1)n2CCOC (stereo not drawn)	9%	·	53%	-5%	25µM*
COc1cc(OC)c(OC)cc1CN1CCSCC1	79µM*	-4%	?	3.2µM*	?
COc1ccc(OC)c(NC2c3ncccc3C(=O)N2Cc2ccco2)c1 (stereo not drawn)	?	-5%	3%	-34%	50µM*
COC(=O)CSc1ccc(S(=O)(=O)N2CCC(C)CC2)cc1[N+](=O)[O-]	-18%	3%	15%	-11%	-10%
Oc1c(CN2CCOCC2)cc(CN2CCOCC2)c(O)c1CN1CCOCC1	·	·	8.9µM*	7.9µM*	·
CC(=O)Nc1ccc(-c2ccc3nnc(C)n3n2)cc1	-6%	·	13%	-13%	-6%
CC(=O)Nc1nc(-c2ccc3c(c2)CCN3C(=O)C2CC2)c(C)s1	-29%	·	1%	-13%	?
C=C1C(n2cnc3c(=O)[nH]c(N)nc32)C[C@H](O)[C@H]1CO (stereo partly drawn)	·	·	·	·	-36%[12.7 µM]
CC1S/C(=N/N=C/c2cccc([N+](=O)[O-])c2)NC1=O (stereo not drawn)	?	-27%	8%	-36%	13µM*
SMILES	BAZ2B inh	L3MBTL1 block	HP1b binding inh	JMJD2A Tudor	G9a block
O=C(NCC12CC3CC(CC(C3)C1)C2)c1cc2nc(-c3ccc(F)cc3)cc(C(F)(F)F)n2n1	-1%	·	32%	-14%	-3%[59 µM]
Cc1cc(O)c(C(C)C)cc1NC(=O)Nc1ccc([N+](=O)[O-])cc1	·	·	-26%	?	·
O=[N+]([O-])c1ccc(Cl)c(/C=N/N2CCN(c3ccccc3)CC2)c1	11µM*	-18%	?	10µM*	32µM*
Oc1ccccc1N=Nc1nc(-c2ccccc2)c(-c2ccccc2)[nH]1	13µM*	·	32µM*	13µM*	?
Cc1ccc(O)c(C(=O)C=Cc2ccccc2)c1	·	·	?	40µM*	·
CC1CCCCC1NC(=O)COC(=O)c1ccc2c(c1Cl)C(=O)c1ccccc1C2=O (stereo not drawn)	?	-29%	2%	?	-5%[59 µM]
O=C(O)c1cccc(NC(=S)NC(NC(=O)c2cccc([N+](=O)[O-])c2)C(Cl)(Cl)Cl)c1 (stereo not drawn)	-38%	·	7%	-22%	50µM*
COc1ccc(-c2ocnc2C(=O)N2CCN(C(=O)C(c3ccccc3)c3ccccc3)CC2)cc1	-30%	·	18%	-20%	50µM*
Cc1ccc(S(=O)(=O)c2nc(-c3ccco3)oc2NCC2CCCO2)cc1 (stereo not drawn)	-36%	1%	26%	-17%	10µM*
COCCn1c(C)cc(C2=NNC(=Nc3ccccc3)SC2)c1C	50µM*	7%	-3%	-32%	?
Cc1cnc(CN2CCc3c([nH]c4ccccc34)C2C2CCCCC2)[nH]1 (stereo not drawn)	-18%	0%	-6%	-20%[57.1 µM]	-3%
COC(=O)c1ccc(NC(=O)CN(Cc2ccccc2)S(=O)(=O)c2ccc(Cl)cc2)cc1	-5%	·	-13%	-10%	-3%[59 µM]
CC(NCc1cccc(S(=O)(=O)N(C)C)c1)c1ccc(F)cc1 (stereo not drawn)	50µM*	5%	-32%	22µM*	·
COc1ccc(/C=N/NC(=O)CCOc2ccccc2C)cc1OC	-31%	-12%	27%	-6%	?
NC1=NC(=O)/C(=C/c2cn(Cc3ccccc3)c3ccccc23)S1	?	-20%	1%	-35%	50µM*
CC(C)N(Cc1ccccc1)C(=O)C1CCCN(c2ncnc3onc(-c4ccc(F)cc4)c23)C1 (stereo not drawn)	-1%[57.1 µM]	·	34%	-7%	-24%[59 µM]
CCOC(=O)C1(Cc2cccc(Cl)c2)CCCN(C(=O)c2cnn(CC)c2)C1 (stereo not drawn)	-4%	·	24%	0%	25µM*
COc1ccccc1N1CCN(c2ncnc3c2cnn3-c2ccc(C)cc2)CC1	0%	·	21%	-4%	9%[59 µM]
O=C(/C(C=Nc1ccc(F)cc1)=C(/O)c1ccco1)C(F)(F)F	?	-2%	21%	?	40µM*
CC1Cc2cc(S(=O)(=O)N3CCC(C(=O)NCc4ccco4)CC3)ccc2N1C(=O)C1CCC1 (stereo not drawn)	-28%	·	10%	-20%	-17%
C#CCOCCOCCOCCNc1nc(N2CCOCC2)nc(N2CCN(C(=O)[C@H](CCCCN)n3cc(CN)nn3)CC2)n1	·	11%	7%	-28%	·
O=C(O)c1ccc2c(ccc3nn(-c4ccc(/C=C/c5ccc(-n6nc7ccc8cc(C(=O)O)ccc8c7n6)cc5[S+](=O)([O-])[O-])c([S+](=O)([O-])[O-])c4)nc32)c1	·	·	?	18µM*	·
Cc1ccc(NC(=O)C(OC(=O)c2ccc(O)cc2)c2ccccc2)cc1Cl (stereo not drawn)	-8%	-3%	56%	-12%	71µM*

Screening data as filed in PubChem.
